In ChEMBL document CHEMBL3988442, “University of Dundee, Small-Polar-MMV Screening Library” (2021):
In all, about 48,000 compounds went through this assay and about 13,000 (27%) showed an effect of 50% or more. Some of the results follow.

Test system: Wolbachia pipientis
Experiment: Anti-Wolbachia Cell-Based Screen
Assay type: functional
Parameters: scale not given: in the data most compounds retested in dose-response had high values
Details: 5 µM

| SMILES | Percent Effect |
| --- | --- |
| Cc1cc(CN2CCN(c3ccc4nncn4n3)CC2)no1 | 96.25% |
| Cc1noc([C@@H]2C[C@H]3CN(Cc4ccc5c(c4)OCO5)C[C@H]3O2)n1.O=C(O)C(F)(F)F | -40.6% |
| Cn1ncnc1NS(=O)(=O)c1ccc(F)cc1 | -13.8% |
| Cc1c[nH]c(C2CCCN(Cc3cccc(C(=O)O)c3)C2)n1 (stereo not given) | 79.24% |
| Cc1cc(-c2cnn(CCNC(=O)c3cnn(C)c3)c2C2CC2)on1 | 133.8% |
| CCNC(=O)CN(Cc1ccoc1)C1CCCCC1 | -9.878% |
| CN(C)S(=O)(=O)Nc1ccc(-n2nncc2C(F)(F)F)cc1 | -14.8% |
| CCc1ncc2c(n1)CN(C(=O)CC(C)NC(C)=O)C2 (stereo not given) | -5.882% |
| O=C(Nc1cnn(CCN2CCOCC2)c1)c1ccccc1O | -9.189% |
| CN(C)C(=O)c1cccc(CN2CCOC(Cn3cccn3)C2)c1 (stereo not given) | 104.7% |
| O=C(c1cc(C2CC2)[nH]n1)N1CCN(Cc2ccccc2)CC1 | 113.8% |
| CC(C)CCN(C)C(=O)c1nc(S(C)(=O)=O)n2ccccc12 | 1.111% |
| CN(C)C(=O)Cn1cc(C#N)c(=O)c2cc(Br)ccc21 | -22.43% |
| CCN(CC)Cc1cc(C(=O)N2CCCC(CC)(C(=O)O)C2)c(C)o1 (stereo not given) | 1.255% |
| Cc1nc2cc(O)nn2c(C)c1CCC(=O)NCCc1ccccc1 | 85.91% |
| O=c1nc(SCc2cccnc2)c2c(n1CCO)CCC2 | -0.5534% |
| COc1cccc(OC2CN(C(=O)c3ccnc(OC)c3)C2)c1 | 6.103% |
| Cn1ccnc1Sc1ncc(C(=O)N2CCCCC2)cc1Cl | 1.099% |
| Fc1cnc(N2CC[C@@H]3CN(Cc4ccncc4)CCO[C@@H]3C2)nc1.O=C(O)C(F)(F)F.O=C(O)C(F)(F)F.O=C(O)C(F)(F)F | -11.92% |
| c1ccc(Cc2nc(CNC3CCC4(CCNCC4)CC3)no2)cc1 | 94.06% |
| Cn1cccc1-c1cc(C(=O)N2CCCC2C(F)(F)F)[nH]n1 (stereo not given) | 19.39% |
| Cc1nc(COC[C@@H]2CCC[C@@]23CNCCO3)cs1.Cl.Cl | -7.746% |
| CN1CCCC2(CCN(c3cccc(C#N)n3)C2)C1=O (stereo not given) | 8.303% |
| CCNC(=O)C1CCN(c2nc(-c3ccco3)nc3c2CCNCC3)C1 (stereo not given) | 5.847% |
| Cc1cnc2n(c1=O)C(CC(=O)NCc1ccccc1Cl)CS2 (stereo not given) | 121.9% |

| SMILES | Percent Effect |
| --- | --- |
| CC(O)C(=O)N1CCN(c2ccccc2Cl)C(=O)C1 (stereo not given) | -6.675% |
| Cn1c(CN2CCCC2)nnc1C1CCCN(C(=O)C2CCOCC2)C1 (stereo not given) | -15.35% |
| O=C(Cn1c(=O)n(Cc2ccco2)c2ncccc21)Nc1ccccn1 | -4.791% |
| Cc1cccnc1NC(=O)CNC(=O)c1ccccc1Cl | -60.17% |
| NC(=O)N1CCc2cc(C(=O)O)c(-c3ccsc3)nc2CC1.O=C(O)C(F)(F)F | -21.16% |
| CCc1cnc(N2C[C@H]3C[C@H](C(=O)N4CCOCC4)[C@@H](C2)O3)nc1.O=C(O)C(F)(F)F | 104.4% |
| Cc1nnc2n1CCN(CCOc1ccccc1)C2 | 2.68% |
| Cc1ccc(C(=O)N2CCc3ccc(=O)n(CCN(C)C)c3CC2)o1.O=C(O)C(F)(F)F | 107.1% |
| COc1ccc(CNc2nnc(CC(C)(C)C)o2)cc1C#N | -29.2% |
| CCC(Nc1cccc(Oc2ccc(C#N)cc2)c1)C(N)=O (stereo not given) | 17.41% |
| COCCN(C/C=C/c1ccccc1)Cc1ncc[nH]1 | 16.38% |
| CCOCCC(=O)N(C)Cc1noc(C(C)C)n1 | -6.768% |
| COCCOC(=O)N1C[C@H]2CC[C@@H]1CN(C1Cc3ccccc3C1)C2 | 9.586% |
| COCCc1noc(Cn2c(=O)[nH]c3ccccc32)n1 | 95.59% |
| Cc1nc([C@H]2C[C@@H]3CCN(C(=O)c4ccnnc4)C[C@H]3O2)sc1C | -5.019% |
| CS(=O)(=O)N1CCOCC2(CCN(C(=O)c3cccnc3)CC2)C1.O=C(O)C(F)(F)F | -2.226% |
| CCn1cc(C(=O)N2CCCC3(CCC(=O)N(CCC(C)C)C3)C2)cn1 (stereo not given) | 12.9% |
| OCCNc1cc(-c2ccncc2)ncn1 | 123.3% |
| CCOCC(=O)N(Cc1ccco1)c1ccc(OC)c(F)c1 | -17.42% |
| CN(CCCc1cnn(C)c1)c1nccc(-c2cc(C(=O)O)ccn2)n1 | 108.4% |
| CN(C)C(=O)N1CCN(CCCOc2ccccc2)[C@H]2CS(=O)(=O)C[C@H]21 | -34.84% |
| COc1cc(-c2n[nH]c(CO)n2)cc(OC)c1OC | 101.2% |
| Cc1noc(C)c1CC(=O)N1CCCN(C)c2ccc(Cl)cc21 | 108.2% |
| O=C1CC2(CCN(C(=O)Cc3cc4c(cc3Cl)OCCO4)C2)C(=O)N1 (stereo not given) | -1.867% |
| CCc1nnc2n1CCN(C(=O)c1ccc3nc(C)c(C)nc3c1)C2 | 6.266% |
